Among the data in the supplement of paper PMC10849652 are log2 fold change values, retold here.

Experiment in all cases: log2 fold change, soluble protein after heating vs DMSO (PISA); higher = thermal stabilisation; K562 cells, 10 uM, 30 min; active = over 0.2 and 3.5 SD of the protein, either way, in both replicates (recomputed)
Compound in one test: CN1CCN(CCOc2cc(OC3CCOCC3)c3c(Nc4c(Cl)ccc5c4OCO5)ncnc3c2)CC1 [saracatinib]
In a few lines:
(§1)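 Values are thermal stability changes relative to control samples and are taken from duplicates. They are stated as log2 fold changes. Before quantification by TMTpro 16plex LC-MS/MS with equalised channel sums, K562 cells at 2×10^6 cells/mL were treated with 10 μM compound for 30 min, heated in aliquots for 3 min across 48°C-58°C, pooled, extracted in PBS with 0.5% NP-40 at 4°C, and centrifuged at 21,000xg for 90 min to give the soluble supernatant.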

Compound in a further test: CN1CCN(c2nc(C3=C(c4c[nH]c5ccccc45)C(=O)NC3=O)c3ccccc3n2)CC1 [sotrastaurin]
In a few lines:
as §1

Compound in the next test: CN1CC[C@H](c2c(O)cc(O)c3c(=O)cc(-c4ccccc4Cl)oc23)[C@H](O)C1 [alvocidib]
In a few lines: as §1

Compound in another test: CN1CCc2c(c3ccccc3n2Cc2ccc(C(=O)NO)cc2)C1 [Tubastatin A]
The procedure, abridged: as §1

Compound in test [1]: CNC(=O)C1=CC=CC=C1NC2=NC(=NC=C2Cl)NC3=C(C=C(C=C3)N4CCOCC4)OC
In a few lines: as §1

Compound in a further test: CNC(=O)c1ccc(Nc2ncc(C(F)(F)F)c(NCc3nccnc3N(C)S(C)(=O)=O)n2)cc1 [defactinib]
The procedure, abridged: as §1

Compound in the next test: CNCc1ccc(-c2[nH]c3cc(F)cc4c3c2CCNC4=O)cc1 [rucaparib]
The procedure, abridged: as §1

Compound in test [2]: CNc1nc(-c2ccc3c(N)n[nH]c3c2)cc(N2C[C@@H](C(=O)NC3CCCCC3)CC[C@H]2C)n1
The procedure, abridged: as §1

Compound in a further test: COC(=O)N[C@@H](C)CNc1nccc(-c2cn(C(C)C)nc2-c2cc(Cl)cc(NS(C)(=O)=O)c2F)n1 [encorafenib]
In a few lines: as §1

Compound in test [3]: COC(=O)[C@H](CCSC)NC(=O)C1=C(C=C(C=C1)NC[C@H](CS)N)C2=CC=CC=C2
The procedure, abridged: as §1

The full data set covers some 7,900 targets. This sample favours those with a hit. About 0.6% of all pairs of compound and target were hits. Values without a mark were called inactive.

Chain of UniProt Q12824 (Q12824 whole entry, looked up): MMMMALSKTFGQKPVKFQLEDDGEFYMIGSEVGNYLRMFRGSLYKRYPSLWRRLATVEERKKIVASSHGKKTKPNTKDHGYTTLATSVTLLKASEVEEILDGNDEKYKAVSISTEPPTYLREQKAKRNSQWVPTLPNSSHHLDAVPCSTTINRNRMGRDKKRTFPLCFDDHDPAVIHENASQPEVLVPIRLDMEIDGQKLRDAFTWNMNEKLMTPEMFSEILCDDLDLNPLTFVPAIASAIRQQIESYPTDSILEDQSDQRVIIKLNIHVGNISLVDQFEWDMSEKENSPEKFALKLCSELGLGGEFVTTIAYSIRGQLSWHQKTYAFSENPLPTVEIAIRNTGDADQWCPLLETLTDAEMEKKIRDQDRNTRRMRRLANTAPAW
Chain of UniProt Q8IWA5 (Q8IWA5 whole entry, looked up): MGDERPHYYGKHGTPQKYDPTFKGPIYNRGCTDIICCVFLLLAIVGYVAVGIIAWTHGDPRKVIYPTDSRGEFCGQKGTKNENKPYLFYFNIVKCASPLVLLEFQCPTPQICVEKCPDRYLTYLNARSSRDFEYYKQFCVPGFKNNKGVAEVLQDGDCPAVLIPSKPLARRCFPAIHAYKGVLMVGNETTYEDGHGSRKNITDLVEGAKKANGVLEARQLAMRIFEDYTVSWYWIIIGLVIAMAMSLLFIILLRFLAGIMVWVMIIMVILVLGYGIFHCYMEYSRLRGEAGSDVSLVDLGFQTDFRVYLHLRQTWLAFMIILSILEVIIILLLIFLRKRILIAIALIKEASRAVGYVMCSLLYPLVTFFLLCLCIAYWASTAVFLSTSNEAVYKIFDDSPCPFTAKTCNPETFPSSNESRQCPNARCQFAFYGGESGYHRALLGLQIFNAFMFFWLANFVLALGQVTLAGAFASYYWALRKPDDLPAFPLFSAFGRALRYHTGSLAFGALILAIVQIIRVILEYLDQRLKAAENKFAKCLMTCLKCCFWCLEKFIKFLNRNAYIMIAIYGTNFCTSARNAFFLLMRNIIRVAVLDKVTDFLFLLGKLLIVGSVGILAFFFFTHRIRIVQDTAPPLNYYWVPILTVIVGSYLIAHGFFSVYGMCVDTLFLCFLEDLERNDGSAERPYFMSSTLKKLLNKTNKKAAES
Chain of UniProt Q92536 (Q92536 whole entry, looked up): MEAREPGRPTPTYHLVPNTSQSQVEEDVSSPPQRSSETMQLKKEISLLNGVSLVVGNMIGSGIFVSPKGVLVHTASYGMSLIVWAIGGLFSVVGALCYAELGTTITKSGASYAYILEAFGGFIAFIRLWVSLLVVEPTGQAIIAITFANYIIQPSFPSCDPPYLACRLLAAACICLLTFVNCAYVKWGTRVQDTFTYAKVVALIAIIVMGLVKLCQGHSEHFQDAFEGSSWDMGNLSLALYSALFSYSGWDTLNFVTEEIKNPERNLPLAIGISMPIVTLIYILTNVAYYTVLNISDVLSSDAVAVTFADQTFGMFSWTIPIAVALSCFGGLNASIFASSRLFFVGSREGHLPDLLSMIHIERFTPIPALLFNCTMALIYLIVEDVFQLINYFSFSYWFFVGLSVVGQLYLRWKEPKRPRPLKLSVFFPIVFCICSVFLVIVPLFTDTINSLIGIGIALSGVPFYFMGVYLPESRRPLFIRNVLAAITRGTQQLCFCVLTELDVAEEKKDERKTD
Chain of UniProt Q9Y5X1 (Q9Y5X1 whole entry, looked up): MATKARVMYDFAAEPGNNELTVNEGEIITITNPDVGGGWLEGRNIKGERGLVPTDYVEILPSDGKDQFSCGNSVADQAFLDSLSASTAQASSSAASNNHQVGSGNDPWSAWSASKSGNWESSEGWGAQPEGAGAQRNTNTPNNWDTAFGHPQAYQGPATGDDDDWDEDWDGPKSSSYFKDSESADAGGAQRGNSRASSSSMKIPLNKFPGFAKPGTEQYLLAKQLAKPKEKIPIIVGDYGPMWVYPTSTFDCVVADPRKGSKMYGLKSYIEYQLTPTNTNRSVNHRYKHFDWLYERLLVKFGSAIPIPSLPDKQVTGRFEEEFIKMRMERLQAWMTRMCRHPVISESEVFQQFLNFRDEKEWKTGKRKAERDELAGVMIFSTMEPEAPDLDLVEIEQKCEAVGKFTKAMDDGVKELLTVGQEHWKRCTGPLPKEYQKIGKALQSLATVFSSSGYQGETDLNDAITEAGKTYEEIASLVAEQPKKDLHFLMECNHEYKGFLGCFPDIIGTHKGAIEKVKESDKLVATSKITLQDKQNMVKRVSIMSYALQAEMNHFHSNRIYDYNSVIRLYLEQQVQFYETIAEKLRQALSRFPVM
Chain of UniProt Q13395 (Q13395 whole entry, looked up): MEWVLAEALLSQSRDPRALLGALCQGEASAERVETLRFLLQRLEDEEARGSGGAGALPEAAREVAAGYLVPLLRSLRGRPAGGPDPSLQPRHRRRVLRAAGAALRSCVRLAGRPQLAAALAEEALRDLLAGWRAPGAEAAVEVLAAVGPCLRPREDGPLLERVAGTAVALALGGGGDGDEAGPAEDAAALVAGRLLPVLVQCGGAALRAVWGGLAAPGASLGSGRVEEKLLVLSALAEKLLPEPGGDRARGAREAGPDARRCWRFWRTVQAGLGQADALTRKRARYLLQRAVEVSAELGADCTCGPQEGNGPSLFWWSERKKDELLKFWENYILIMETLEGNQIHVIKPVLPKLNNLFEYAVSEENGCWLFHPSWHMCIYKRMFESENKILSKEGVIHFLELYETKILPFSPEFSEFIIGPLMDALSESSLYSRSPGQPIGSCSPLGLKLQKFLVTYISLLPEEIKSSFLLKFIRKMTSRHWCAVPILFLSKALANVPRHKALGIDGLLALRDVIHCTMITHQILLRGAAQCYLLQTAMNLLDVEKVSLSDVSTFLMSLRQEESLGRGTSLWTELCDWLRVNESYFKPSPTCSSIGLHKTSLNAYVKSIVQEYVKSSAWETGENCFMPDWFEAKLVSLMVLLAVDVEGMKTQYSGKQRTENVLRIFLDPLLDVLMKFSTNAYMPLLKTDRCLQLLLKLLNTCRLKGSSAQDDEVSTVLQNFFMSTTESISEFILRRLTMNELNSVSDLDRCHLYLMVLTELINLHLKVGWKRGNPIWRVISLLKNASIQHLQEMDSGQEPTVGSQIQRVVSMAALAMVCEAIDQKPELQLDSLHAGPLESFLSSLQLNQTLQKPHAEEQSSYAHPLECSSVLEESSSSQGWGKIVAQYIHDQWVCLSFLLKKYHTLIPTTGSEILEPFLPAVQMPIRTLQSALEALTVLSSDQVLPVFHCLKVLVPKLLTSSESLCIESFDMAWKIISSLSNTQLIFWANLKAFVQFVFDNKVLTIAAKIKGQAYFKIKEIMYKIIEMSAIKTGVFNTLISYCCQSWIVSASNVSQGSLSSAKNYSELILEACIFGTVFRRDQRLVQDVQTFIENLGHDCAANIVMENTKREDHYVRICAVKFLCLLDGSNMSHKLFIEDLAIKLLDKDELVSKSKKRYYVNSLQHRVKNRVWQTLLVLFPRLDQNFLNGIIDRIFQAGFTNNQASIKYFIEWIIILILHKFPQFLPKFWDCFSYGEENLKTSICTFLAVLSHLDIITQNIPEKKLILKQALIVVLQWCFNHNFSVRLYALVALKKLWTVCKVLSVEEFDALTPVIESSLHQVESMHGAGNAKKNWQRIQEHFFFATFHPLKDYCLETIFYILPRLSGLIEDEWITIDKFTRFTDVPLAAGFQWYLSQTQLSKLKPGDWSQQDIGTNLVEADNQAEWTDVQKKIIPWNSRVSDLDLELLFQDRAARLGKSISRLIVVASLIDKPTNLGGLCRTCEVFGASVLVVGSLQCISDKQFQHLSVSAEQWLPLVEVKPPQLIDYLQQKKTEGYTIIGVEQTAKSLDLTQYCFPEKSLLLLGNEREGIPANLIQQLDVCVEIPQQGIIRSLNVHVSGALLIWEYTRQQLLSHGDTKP
Chain of UniProt Q6PCB7 (Q6PCB7 whole entry, looked up): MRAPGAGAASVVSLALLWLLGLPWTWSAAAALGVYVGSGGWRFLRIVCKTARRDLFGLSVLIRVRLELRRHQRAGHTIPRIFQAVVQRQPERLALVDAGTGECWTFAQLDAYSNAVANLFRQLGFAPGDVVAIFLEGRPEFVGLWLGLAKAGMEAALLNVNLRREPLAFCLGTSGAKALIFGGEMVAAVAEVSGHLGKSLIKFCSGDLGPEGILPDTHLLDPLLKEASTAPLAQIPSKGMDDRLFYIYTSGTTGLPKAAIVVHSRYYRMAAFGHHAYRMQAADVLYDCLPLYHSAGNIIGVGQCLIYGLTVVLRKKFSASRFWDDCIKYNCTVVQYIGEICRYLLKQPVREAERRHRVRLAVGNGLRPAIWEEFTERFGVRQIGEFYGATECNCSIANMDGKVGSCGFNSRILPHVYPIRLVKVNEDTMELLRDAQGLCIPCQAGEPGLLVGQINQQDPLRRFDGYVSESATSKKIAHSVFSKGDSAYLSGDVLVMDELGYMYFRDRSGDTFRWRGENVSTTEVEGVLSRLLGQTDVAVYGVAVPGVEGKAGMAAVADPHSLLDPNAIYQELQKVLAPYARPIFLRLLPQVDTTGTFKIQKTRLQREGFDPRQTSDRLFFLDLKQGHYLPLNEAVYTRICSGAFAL
Chain of UniProt Q8WXA9 (Q8WXA9 whole entry, looked up): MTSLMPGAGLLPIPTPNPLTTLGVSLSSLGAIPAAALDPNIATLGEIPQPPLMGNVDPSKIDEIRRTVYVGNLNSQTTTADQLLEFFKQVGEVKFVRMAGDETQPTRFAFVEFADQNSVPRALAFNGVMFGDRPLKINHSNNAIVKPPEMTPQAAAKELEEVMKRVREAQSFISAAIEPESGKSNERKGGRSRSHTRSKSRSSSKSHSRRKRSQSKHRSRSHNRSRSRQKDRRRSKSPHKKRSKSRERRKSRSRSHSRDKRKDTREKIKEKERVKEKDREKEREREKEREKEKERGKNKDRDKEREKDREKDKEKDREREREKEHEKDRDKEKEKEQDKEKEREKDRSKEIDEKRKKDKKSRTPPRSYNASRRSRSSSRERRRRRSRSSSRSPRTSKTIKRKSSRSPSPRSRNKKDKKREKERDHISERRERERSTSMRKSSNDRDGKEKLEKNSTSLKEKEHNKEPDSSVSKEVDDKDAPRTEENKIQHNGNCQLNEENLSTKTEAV

TARBP1 (UniProt Q13395): the log2 fold change with saracatinib is 0.026; in the test with sotrastaurin, -0.036; with alvocidib, -0.031; with Tubastatin A it was -0.033; in test [1] it was 0.021; in the test with defactinib it was -0.026. For the same target, the log2 fold change with rucaparib was 0.042; in test [2], -0.027; with encorafenib it was -0.041; in test [3], 0.014.
SNX9 (UniProt Q9Y5X1): the log2 fold change was 0.01 with saracatinib; -0.064 with sotrastaurin; -0.069 in the test with alvocidib; -0.025 with Tubastatin A; 0.038 in [1]; -0.112 in the test with defactinib. Also, the log2 fold change in the test with rucaparib is 0.058; in test [2], -0.005; with encorafenib, 0.049; in test [3] it was 0.
On to SREK1 isoform 2 (UniProt Q8WXA9), for which the log2 fold change is -0.034 with saracatinib; -0.106 with sotrastaurin; 0.005 with alvocidib; 0.061 with Tubastatin A; -0.422 in [1]; -0.371 in the test with defactinib. For the same target, the log2 fold change with rucaparib was 0.083; in [2], 0.013; with encorafenib it was 0.059; in [3], -0.007.
For the target SLC27A1 (UniProt Q6PCB7), the log2 fold change was -0.007 with saracatinib; 0.013 in the test with sotrastaurin; -0.203 with alvocidib; -0.252 with Tubastatin A; -0.011 in [1]; 0.064 with defactinib. Moreover, the log2 fold change in [2] is 0.146; in [3], -0.183.
As for SLC7A6 (UniProt Q92536), the log2 fold change in the test with saracatinib is 0.018; with sotrastaurin it was 0.022; with alvocidib, -0.096; in the test with Tubastatin A, 0; in test [1], -0.16; with defactinib it was -0.056. Besides, the log2 fold change with rucaparib was -0.034; in [2], 0.027; in the test with encorafenib, 0.002; in test [3], -0.047.
SMARCB1 (UniProt Q12824): the log2 fold change with saracatinib is -0.09; with sotrastaurin it was -0.192; with alvocidib it was -0.106; in the test with Tubastatin A, 0.016; in the test with defactinib, -0.158; with rucaparib, 0.809 (active). Also, the log2 fold change was -0.009 in test [2], -0.247 in the test with encorafenib and 0.144 in test [3].
For the target SLC44A2 isoform 2 (UniProt Q8IWA5), the log2 fold change in the test with saracatinib is 0.104; in the test with sotrastaurin it was 0.056; with alvocidib it was -0.051; with Tubastatin A, -0.053; in test [1], -0.055; with defactinib, -0.137. Besides, the log2 fold change with rucaparib was -0.044; in test [2], 0.043; in the test with encorafenib, -0.125; in [3] it was 0.02.
